The values below come from PubChem BioAssay (NCI).

This is part of a sample that, as a whole, favours compounds with a hit. Of some 83,000 tested, about 20% had one in any assay.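 Percent growth is the endpoint: 0 to 100 indicates growth inhibition (40 means 60% inhibition), 0 means no net growth, and negative values indicate cell death.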 A number with no mark means an inactive call. The source made the active and inactive calls. The calls were made as follows: active = growth percent below 10; inactive = the rest.

Common to all, as to assay: NCI-60 one-dose screen, 48 h (100 = growth as untreated, 0 = no growth, -100 = all killed)
One assay concerns NCI-H23 lung. The following applies: 10 µM unless noted.
For another assay, the system named is NCI-H322M lung. Particulars: 10 µM unless noted.
For the next assay, the system named is HOP-62 NSCLC. The following applies: 10 µM unless noted.
A further assay has as its system NCI-H460 lung. Particulars: 10 µM unless noted.
A further assay deals with A549/ATCC NSCLC. The following applies: 10 µM unless noted.
The subject of another assay is 786-0 renal. The following applies: 10 µM unless noted.
For a further assay, the system named is COLO 205 colon. Particulars: 10 µM unless noted.
The subject of a further assay is NCI-H522 lung. Particulars: 10 µM.
The test system of a further assay is HOP-92 NSCLC. The following applies: 10 µM unless noted.

As to `COc1cc2nc(SCc3cc(OC)c(OC)c(OC)c3)n(-c3ccccc3OC)c(=O)c2cc1OC`, the growth in the assay on NCI-H23 lung was 79.9%; with NCI-H322M lung, 85.1%; in the assay with HOP-62 NSCLC, 93.2%; with NCI-H460 lung it was 83.4%; in the assay on A549/ATCC NSCLC, 88%; with 786-0 renal it was 91.4%. Moreover, the growth in the assay with COLO 205 colon was 118%.

Consider `CCN(c1ccc(C(=O)N2CCN(c3ccccc3)CC2)cc1)S(C)(=O)=O`, for which the growth was 103% with NCI-H23 lung; 102% with NCI-H322M lung; 104% in the assay with HOP-62 NSCLC; 108% with NCI-H460 lung; 105% in the assay on A549/ATCC NSCLC; 101% in the assay with 786-0 renal. Moreover, in the assay on COLO 205 colon, the growth is 113%.

Turning to `CCOC(=O)c1c(Cl)c2c(n1Cc1ccc(OC)cc1)-c1oncc1CCC2`, the growth in the assay on NCI-H23 lung was 86.5%; with NCI-H322M lung, 95.2%; with HOP-62 NSCLC, 98.4%; with NCI-H460 lung, 95.1%; in the assay on NCI-H522 lung, 95.4%; in the assay with A549/ATCC NSCLC, 86.1%. Moreover, the growth is 90.4% in the assay with 786-0 renal and 93.2% in the assay on COLO 205 colon.

With `Oc1ccc2ccccc2c1C1NN=C(c2ccccc2)S1` (stereo not given), the growth was 35% with NCI-H23 lung; 29.2% in the assay on NCI-H322M lung; 28.8% in the assay with HOP-62 NSCLC; -27.8% (active) in the assay on NCI-H460 lung; 18% in the assay with A549/ATCC NSCLC; 6.82% (active) with 786-0 renal. Besides, in the assay on COLO 205 colon, the growth is 16.6%.

In the case of `CC(C)(C)[Si](C)(C)OC1[C@@H](COC(N)=O)O[C@@H](n2cnc3c(N)ncnc32)[C@H]1O[Si](C)(C)C(C)(C)C` (stereo not given in full), the growth in the assay on NCI-H23 lung was 87.9%; with NCI-H322M lung, 114%; in the assay on HOP-62 NSCLC it was 95.7%; in the assay on NCI-H460 lung, 83.9%; in the assay with A549/ATCC NSCLC, 67.8%; with 786-0 renal it was 91.2%. Besides, the growth in the assay with COLO 205 colon was 103%.

Turning to `COc1cccc(Nc2nc(NCCO)c3ccccc3n2)c1`, the growth in the assay with NCI-H23 lung was 85.8%; in the assay with NCI-H322M lung it was 86.4%; with HOP-62 NSCLC, 93.1%; in the assay on NCI-H522 lung it was 70.8%; in the assay with A549/ATCC NSCLC, 68.3%; in the assay on 786-0 renal it was 86%. In addition, in the assay with COLO 205 colon, the growth is 108%.

In the case of `COc1cc(-c2nc(Nc3nc4ccccc4[nH]3)nc(N)c2C#N)cc(OC)c1OC`, the growth was 87.9% with NCI-H23 lung; 83.2% with NCI-H322M lung; 65.1% in the assay on HOP-62 NSCLC; 50.5% with HOP-92 NSCLC; 69.6% with A549/ATCC NSCLC; 67.1% in the assay with 786-0 renal. Moreover, in the assay with COLO 205 colon, the growth was 32.3%.

Consider `Clc1nc(-c2ccccn2)nc2sc3c(c12)CCCCCC3`, for which the growth in the assay on NCI-H23 lung is 82.4%; in the assay on NCI-H322M lung, 84.5%; with HOP-62 NSCLC, 86.6%; in the assay on NCI-H460 lung, 90.9%; with A549/ATCC NSCLC, 99.8%; in the assay on 786-0 renal it was 98.4%. The growth in the assay on COLO 205 colon is 115%.

In the case of `O=c1[nH]c(=S)[nH]c(=O)n1Cc1cccc2ccccc12`, the growth is 102% with NCI-H23 lung; 114% in the assay on NCI-H322M lung; 106% in the assay with HOP-62 NSCLC; 97.6% in the assay on NCI-H460 lung; 99.7% in the assay with A549/ATCC NSCLC; 120% in the assay with COLO 205 colon.

Consider `O=C1c2ccccc2-c2nnc(-c3ccc(Br)cc3)cc21`, for which the growth in the assay with NCI-H23 lung was 47%; in the assay with NCI-H322M lung, 86.8%; in the assay with HOP-62 NSCLC, 56.3%; with NCI-H460 lung it was 81.6%; with A549/ATCC NSCLC it was 1.3% (active); in the assay with 786-0 renal it was 82.3%. Besides, the growth with COLO 205 colon is 99.7%.

Take `COC(=O)/C=C1/CCC2C3CCC4=CC(=O)C(Br)CC4(C)C3C(=O)CC12C` (stereo not given): the growth is 67.5% in the assay with NCI-H23 lung; 115% with NCI-H322M lung; 80.6% with HOP-62 NSCLC; 59.3% in the assay with NCI-H460 lung; 83.8% in the assay on 786-0 renal; 80.2% in the assay on COLO 205 colon.

With `COc1ccc(OC2=C(C#N)C(=N)N3c4ccccc4Sc4ccccc4C3N2)cc1` (stereo not given), the growth is 87.9% in the assay with NCI-H23 lung; 97.5% in the assay with NCI-H322M lung; 79.9% in the assay on HOP-62 NSCLC; 97.8% in the assay with NCI-H522 lung; 104% with A549/ATCC NSCLC; 105% in the assay with 786-0 renal. In addition, the growth in the assay on COLO 205 colon was 103%.

As to `c1ccc(-c2nc(N3CCOCC3)c3c4c(sc3n2)CCCCCC4)nc1`, the growth in the assay on NCI-H23 lung is 62.1%; with NCI-H322M lung it was 73%; with HOP-62 NSCLC it was 70.3%; with NCI-H460 lung it was 33.6%; in the assay on A549/ATCC NSCLC, 28.9%; with 786-0 renal, 87.1%. In the assay with COLO 205 colon, the growth is 68.5%.

With `NC(=O)c1nc2c([nH]c1=O)CCCC2`, the growth in the assay with NCI-H23 lung is 104%; in the assay with NCI-H322M lung, 120%; with HOP-62 NSCLC, 94.7%; with NCI-H460 lung, 115%; in the assay on A549/ATCC NSCLC, 103%; in the assay on 786-0 renal, 106%. For the same compound, the growth with COLO 205 colon was 101%.

Consider `COc1ccc(Nc2nc(NCCNc3ccnc4cc(Cl)ccc34)nc(N3CCOCC3)n2)cc1`, for which the growth with NCI-H23 lung is 82.3%; with NCI-H322M lung, 74.5%; in the assay on HOP-62 NSCLC, 92.2%; in the assay on NCI-H460 lung it was 37.2%; with A549/ATCC NSCLC it was 70.9%; in the assay with 786-0 renal it was 57.2%. Besides, the growth with COLO 205 colon is -37.2% (active).

`COC(=O)c1c2c(c(C)[n+]([O-])c1C)C(=O)C=C(NCc1ccc(Cl)cc1)C2=O`: the growth with NCI-H23 lung is -35.7% (active); with NCI-H322M lung, -7.11% (active); in the assay with NCI-H460 lung it was 0.382% (active); with HOP-92 NSCLC, -27.9% (active); with NCI-H522 lung it was -15.1% (active); in the assay on A549/ATCC NSCLC, -16.5% (active). Moreover, the growth with 786-0 renal is 7.94% (active).

As to `O=c1c2c(=NCCN3CCCC3)cc3c(=O)n(CCCN4CCOCC4)c(=O)c4c(-c5ccc(CN6CCCC6)cc5)cc(c(O)n1CCCN1CCOCC1)c2c4-3`, the growth in the assay on NCI-H23 lung is -70.9% (active); in the assay on NCI-H322M lung, -29.6% (active); in the assay on HOP-62 NSCLC, -21.3% (active); in the assay with NCI-H460 lung, -62.9% (active); in the assay with A549/ATCC NSCLC it was -16.2% (active); in the assay with 786-0 renal, -42% (active). Moreover, the growth with COLO 205 colon is -60.4% (active).

Consider `Oc1cccc(Nc2nc(-c3ccccn3)cs2)c1`, for which the growth with NCI-H23 lung was 107%; in the assay on NCI-H322M lung it was 94.6%; in the assay on HOP-62 NSCLC, 98%; in the assay on HOP-92 NSCLC it was 89%; with A549/ATCC NSCLC it was 94.8%; in the assay on 786-0 renal, 102%. Further, the growth with COLO 205 colon is 103%.
